Experimental data: PubChem BioAssay (Tox21)
Several values for one entry are separate records, joined by “and”; a condition that tells them apart may be missing. Identical values can stand only once. Inconclusive results are not listed. Activity calls are given as the source filed them. Unless noted, the call rests on the fitted dose curve; in most records, active means well fitted curve in the direction sought with a large enough effect in the repeat runs; inconclusive means weak or mixed curves; inactive means no such curve, though single readings can be large; an effect the other way counts as inactive or inconclusive.

How the values were obtained:
[1] = qHTS assay to identify small molecule agonists of the hypoxia (HIF-1) signaling pathway - cell viability counter screen (AID 1224844; calls by dose curve; further: nearly all actives have a fitted effect of over 50% in size)
Method in brief: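 Cytotoxicity was measured in parallel with the HRE-driven beta-lactamase readout: after 17 hrs of compound exposure at 37C, HRE-bla ME-180 cells received CellTiter-Glo and luminescence was recorded 30 min later.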

[2] = qHTS RealTime-Glo MT Cell Viability Assay in HepG2 cells - 24 hour (AID 1224867); further: nearly all actives have a fitted effect of over 50% in size
Method in brief: (§1)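 HepG2 suspension premixed with RealTime-Glo reagents is plated at 600 cells per well and left 5 h at 37 C/5% CO2. Compounds in DMSO then go in, and bioluminescence reflecting viable cell number is recorded over 40 h.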

[3] = qHTS RealTime-Glo MT Cell Viability Assay in HEK293 cells - 32 hour (AID 1224868); further: top concentration of the series differs between compounds; nearly all actives have a fitted effect of over 50% in size
Method in brief: (§2)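 Reads taken at 0, 8, 16, 24, 32 and 40 h from the same wells. HEK293 cells (600/well) carried RealTime-Glo reagents from seeding, with compound added after a 5 h settle at 37 C.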

[4] = A CellTox Green Cytotoxicity Assay to monitor cytotoxicity in HEK293 cells - 0 hour (AID 1224869); further: nearly all actives have a fitted effect of over 50% in size
Method in brief: (§3)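 Cells (HEK293, 600/well) and dye reagent are dispensed together. After 5 h at 37 C, 23 nL compound is pinned in. Plates stay at 37 C for 40 h with fluorescence read at 0h, 8h, 16h, 24h, 32h and 40h.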

[5] = qHTS RealTime-Glo MT Cell Viability Assay in HepG2 cells - 40 hour (AID 1224870); further: nearly all actives have a fitted effect of over 50% in size
Method in brief: (§4)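 Real-time viability: cells seeded at 600 per well together with NanoLuc and cell-permeant prosubstrate, compounds added after 5 h incubation. Luminescence tracked at 0, 8, 16, 24, 32 and 40 h of exposure.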

[6] = A CellTox Green Cytotoxicity Assay to monitor cytotoxicity in HEK293 cells - 40 hour (AID 1224871); further: nearly all actives have a fitted effect of over 45% in size
Method in brief: as §3

[7] = qHTS RealTime-Glo MT Cell Viability Assay in HEK293 cells - 16 hour (AID 1224872)
Method in brief: as §2

[8] = qHTS RealTime-Glo MT Cell Viability Assay in HepG2 cells - 8 hour (AID 1224873); further: nearly all actives have a fitted effect of over 55% in size
Method in brief: as §4

[9] = qHTS RealTime-Glo MT Cell Viability Assay in HEK293 cells - 40 hour (AID 1224874); settings: RealTime-Glo luminescence; max response: hits give low values; further: nearly all actives have a fitted effect of over 50% in size
Method in brief: (§5)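 Real-time viability in HEK293: signal arises when living cells convert a prosubstrate for NanoLuc in the medium, so luminescence tracks viable cell number. Compound (23 nL, DMSO) added 5 h post-seeding; kinetic reads at 0–40 h, 37 C.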

[10] = A CellTox Green Cytotoxicity Assay to monitor cytotoxicity in HEK293 cells - 24 hour (AID 1224875); further: nearly all actives have a fitted effect of over 45% in size
Method in brief: as §3

[11] = A CellTox Green Cytotoxicity Assay to monitor cytotoxicity in HepG2 cells - 16 hour (AID 1224876); further: nearly all actives have a fitted effect of over 45% in size
Method in brief: (§6)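 Cells and non-lytic dye reagent are dispensed together (600 HepG2 cells/well) and incubated 5 h before DMSO compound transfer. Kinetic fluorescence is then recorded in the same wells during 40 h at 37 C.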

[12] = qHTS RealTime-Glo MT Cell Viability Assay in HepG2 cells - 32 hour (AID 1224877); further: nearly all actives have a fitted effect of over 55% in size
Method in brief: as §1

[13] = A CellTox Green Cytotoxicity Assay to monitor cytotoxicity in HepG2 cells - 24 hour (AID 1224878); further: nearly all actives have a fitted effect of over 45% in size
Method in brief: as §6

[14] = A CellTox Green Cytotoxicity Assay to monitor cytotoxicity in HepG2 cells - 40 hour (AID 1224879); further: nearly all actives have a fitted effect of over 40% in size
Method in brief: as §6

[15] = qHTS assay to identify small molecule agonists of H2AX (AID 1224845; active means well fitted activation curve with a large enough effect in the signal ratio in the repeat runs, not every such curve was filed as active; the % refers to the signal ratio)
Method in brief: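 Phospho-H2AX Ser139 measured by HTRF (ex 320 nm; em 665 and 620 nm) after 24 hr antibody incubation. Compounds, 15 concentrations, 0.76% DMSO, were applied to CHO-K1 cells for 3hr at 37C before lysis.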

[16] = qHTS assay to identify small molecule agonists of H2AX - cell viability counter screen (AID 1224847; calls by dose curve;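 further: wild-type CHO-K1 cells; top concentration of the series differs between compounds; nearly all actives have a fitted effect of over 30% in size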)
Method in brief: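 Counter-screen for viability: CellTiter-Glo ATP luminescence read after 3 h compound treatment (15-point titration, 0.76% DMSO final) of CHO-K1 cells at 37C, with 30 min room-temperature reagent incubation.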

[17] = qHTS RealTime-Glo MT Cell Viability Assay in HEK293 cells - 0 hour (AID 1224880)
Method in brief: as §5

[18] = qHTS assay to identify small molecule agonists of the hypoxia (HIF-1) signaling pathway (AID 1224846; active means well fitted activation curve with a large enough effect in the signal ratio in the repeat runs, not every such curve was filed as active; the % refers to the signal ratio)
Method in brief: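 Compounds from the Tox21 10K library, dissolved in DMSO, are tested for induction of a hypoxia response element–controlled beta-lactamase reporter in ME-180 cells. Exposure lasts 17 hrs at 37C after a 5 hr settling period, followed by CCF4-AM FRET substrate.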

[19] = qHTS assay to identify small molecule antagonists of the estrogen related receptor (ERR) signaling pathway from Tox21 library (AID 1224848); further: nearly all actives have a fitted effect of over 50% in size
Method in brief: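 Luciferase luminescence (ONE-Glo, 30 min room temperature) was the read-out. Cells of the NTP-supplied ERR line, 2,000 per well, were given 6 h at 37 C before compound addition in DMSO and 18 h exposure at 37 C.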

[20] = qHTS assay to identify small molecule agonists of the estrogen related receptor (ERR) signaling pathway from Tox21 library (AID 1224849; calls by dose curve; further: nearly all actives have a fitted effect of over 15% in size); settings: ERR reporter cell line, ONE-Glo luciferase, 18 h; at 92.4 µM (top of the series)
Method in brief: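 Cells carrying the ERR reporter were plated and allowed to settle for 6 h, exposed to library compounds for 18 h at 37 C, then lysed with ONE-Glo and luminescence measured.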
On the % scale 0 is the no-effect control and ±100 the full control effect.

O=c1c(O)c(-c2ccc(O)c(O)c2)oc2cc(O)cc(O)c12
inactive: Potency [1] | Potency [2] | Potency [3] | Potency [4] | Potency [5] | Potency [6] | Potency [7] | Potency [8] | max response [9] -22.5% | Potency [10] | Potency [11] | Potency [12] | Potency [13] | Potency [14]

Cc1ccc(C)c(S(=O)(=O)O)c1
inactive: Potency [1] | Potency [15] | Potency [16] | Potency [3] | Potency [4] | Potency [6] | Potency [7] | Potency [8] | max response [9] 6.87% and -2.89% | Potency [10] | Potency [12] | Potency [13] | Potency [14] | Potency [17]

Cc1nnc(NS(=O)(=O)c2ccc(N)cc2)s1
inactive: Potency [1] | Potency [15] | Potency [16] | Potency [3] | Potency [4] | Potency [6] | Potency [7] | Potency [8] | max response [9] -1.44% and 9.25% | Potency [10] | Potency [12] | Potency [13] | Potency [14] | Potency [17]

C=C(CC(=O)O)C(=O)O
inactive: Potency [1] | Potency [15] | Potency [16] | Potency [3] | Potency [4] | Potency [6] | Potency [7] | Potency [8] | max response [9] 2.09% and -0.881% | Potency [10] | Potency [11] | Potency [12] | Potency [13] | Potency [14] | Potency [17]

CCCCC(=O)O
inactive: Potency [1] | Potency [15] | Potency [16] | Potency [2] | Potency [3] | Potency [4] | Potency [5] | Potency [7] | Potency [8] | max response [9] 6.05% and 6.12% | Potency [10] | Potency [12] | Potency [13] | Potency [14] | Potency [17]

OC1CCCCC1
inactive: Potency [1] | Potency [15] | Potency [16] | Potency [2] | Potency [3] | Potency [4] | Potency [5] | Potency [7] | Potency [8] | Potency [10] | Potency [11] | Potency [12] | Potency [13] | Potency [14] | Potency [17]

CC/C=C(\C(=O)N[C@@H]1C(=O)N2C(C(=O)OCOC(=O)C(C)(C)C)=C(COC(N)=O)CS[C@H]12)c1csc(N)n1
inactive: Potency [1] | Potency [15] | Potency [16] | Potency [3] | Potency [4] | Potency [5] | Potency [7] | Potency [8] | Potency [10] | Potency [11] | Potency [12] | Potency [13] | Potency [14] | Potency [17]

CCc1cccc(O)c1
inactive: Potency [1] | Potency [15] | Potency [16] | Potency [2] | Potency [3] | Potency [4] | Potency [6] | Potency [7] | Potency [8] | Potency [10] | Potency [12] | Potency [13] | Potency [14] | Potency [17]

OCc1ccc(Cl)cc1Cl
inactive: Potency [1] | Potency [15] | Potency [16] | Potency [2] | Potency [3] | Potency [4] | Potency [5] | Potency [7] | Potency [8] | Potency [10] | Potency [11] | Potency [12] | Potency [13] | Potency [14] | Potency [17]

CC/C(C)=N/O
inactive: Potency [1] | Potency [15] | Potency [16] | Potency [2] | Potency [3] | Potency [4] | Potency [5] | Potency [7] | Potency [8] | max response [9] 0.953% and 3.11% | Potency [10] | Potency [12] | Potency [13] | Potency [14] | Potency [17]

O=C(c1ccccc1)c1ccc(O)c(O)c1O
inactive: outcome [18] | Potency [16] | Potency [19] | activity change, positive = activation [20] -7.85% and -0.637% | Potency [2] | Potency [3] | Potency [4] | Potency [6] | Potency [7] | Potency [8] | max response [9] -18.4% | Potency [10] | Potency [12] | Potency [13] | Potency [14] | Potency [17]

CC(C)=CCC/C(C)=C/C=O
inactive: Potency [1] | Potency [15] | Potency [16] | Potency [3] | Potency [4] | Potency [5] | Potency [6] | Potency [7] | Potency [8] | Potency [10] | Potency [12] | Potency [13] | Potency [14] | Potency [17]

CC(=O)C(C)C
inactive: Potency [1] | Potency [15] | Potency [16] | Potency [2] | Potency [3] | Potency [4] | Potency [5] | Potency [7] | Potency [8] | Potency [10] | Potency [12] | Potency [13] | Potency [14] | Potency [17]

Clc1cccc(Cl)c1NC1=NCCN1
inactive: Potency [1] | Potency [15] | Potency [16] | Potency [3] | Potency [4] | Potency [6] | Potency [7] | Potency [8] | Potency [10] | Potency [11] | Potency [12] | Potency [13] | Potency [14] | Potency [17]

CCN(CC)CCNC(=O)c1ccc(N)cc1
inactive: Potency [1] | Potency [15] | Potency [16] | Potency [3] | Potency [4] | Potency [5] | Potency [7] | Potency [8] | max response [9] 3.82% and 1.96% | Potency [10] | Potency [11] | Potency [12] | Potency [13] | Potency [14] | Potency [17]

CCCCCCCCCCCC(=O)N(C)CC(=O)O
inactive: activity change, negative = cytotoxicity [1] 0.126% [at 6.97 µM] | Potency [15] | Potency [16] | Potency [3] | Potency [4] | Potency [5] | Potency [7] | Potency [8] | max response [9] 1.1% and -15.4% | Potency [10] | Potency [12] | Potency [13] | cytotoxicity increase [14] 1.38% [at 6.97 µM] | Potency [17]
